Screening results: PubChem, National Center for Advancing Translational Sciences (NCATS)
nsP2pro inh: inhibitors of chikungunya virus nsP2 protease; FRET peptide cleavage, nsP2pro, fluorescence 1 h; Potency, µM (highest dose often 24.9 µM), for inactives: top-dose activity change, negative = inhibition, actives largely listed as inhibitors; actives 1.1% (n = 31,000); also: nearly all actives have a fitted effect of over 60% in size
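FRET cleavage of 2.5 uM peptide 2 by 150 nM CHIKV protease domain at pH 8.0 (Tris, Tween 20). Compounds at 7 concentrations (up to 25 uM) preincubated 15 min. Fluorescence read after 1 h at room temperature.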
nsP2 cell sec: inhibits CHIKV nsP2 protease in cells. shares compounds with nsP2pro inh. AID 1964100. cell-based CHIKV nsP2 protease reporter assay. Potency, µM (doses to about 51.1 µM), without a hit: at the highest dose activity change, negative = inhibition, actives largely listed as inhibitors. actives 10% (n = 450); also: nearly all actives have a fitted effect of over 70% in size
NSP2 full ctr: full-length CHIKV NSP2 protease inhibition, selectivity | shares compounds with nsP2pro inh | Full-length CHIKV NSP2 protease enzymatic counterscreen | Potency, µM (doses to about 50.7 µM), inactives show top-dose activity change, negative = inhibition, usual class: inhibitors | actives 39% (n = 410) | AID 1964101; also: nearly all actives have a fitted effect of over 65% in size
Furin counter: inhibits human furin in a CHIKV nsP2 protease selectivity counterscreen. shares compounds with nsP2pro inh. Recombinant human furin enzymatic counterscreen, fluorogenic substrate. Potency, µM (titrated, usually from 50.6 µM), for inactives: at the top dose activity change, negative = inhibition, actives largely listed as inhibitors. actives 6% (n = 410)
Target sequence (P09958 whole entry, looked up): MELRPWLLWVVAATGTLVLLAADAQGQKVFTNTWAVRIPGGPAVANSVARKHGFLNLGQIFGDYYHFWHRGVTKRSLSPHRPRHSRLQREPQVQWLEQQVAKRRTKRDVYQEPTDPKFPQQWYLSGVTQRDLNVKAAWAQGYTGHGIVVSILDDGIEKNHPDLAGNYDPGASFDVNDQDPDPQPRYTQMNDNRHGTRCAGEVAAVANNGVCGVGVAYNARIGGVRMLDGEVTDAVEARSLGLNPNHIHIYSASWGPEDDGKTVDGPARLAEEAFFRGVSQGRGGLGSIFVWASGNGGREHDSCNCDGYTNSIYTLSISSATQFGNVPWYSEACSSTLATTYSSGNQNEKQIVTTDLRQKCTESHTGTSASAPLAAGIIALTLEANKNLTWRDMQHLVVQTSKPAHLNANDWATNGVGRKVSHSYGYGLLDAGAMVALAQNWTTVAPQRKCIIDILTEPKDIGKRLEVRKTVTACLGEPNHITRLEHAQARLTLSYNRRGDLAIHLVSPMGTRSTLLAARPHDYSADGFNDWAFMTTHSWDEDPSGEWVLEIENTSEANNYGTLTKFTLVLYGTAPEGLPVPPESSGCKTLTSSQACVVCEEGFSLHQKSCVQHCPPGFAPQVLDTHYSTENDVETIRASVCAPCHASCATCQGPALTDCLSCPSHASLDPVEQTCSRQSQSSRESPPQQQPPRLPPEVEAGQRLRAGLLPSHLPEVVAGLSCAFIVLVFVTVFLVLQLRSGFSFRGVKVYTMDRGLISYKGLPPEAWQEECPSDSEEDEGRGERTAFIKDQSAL
nsP2 NS23 pep: nsP2pro inhibition on native NS2/3 peptide substrate; actives 34% (n = 410); shares compounds with nsP2pro inh; Purified CHIKV nsP2 protease, endogenous NS2/3 peptide cleavage; Potency, µM (doses to about 51 µM), inactives show at the highest dose activity change, negative = inhibition, usual class: inhibitors; also: nearly all actives have a fitted effect of over 55% in size
Papain cs: inhibits papain in a CHIKV nsP2 protease selectivity counterscreen; purified papain protease activity, enzymatic inhibition; shares compounds with nsP2pro inh; Potency, µM (series often up to 51 µM), for the others: top-dose activity change, negative = inhibition, actives largely listed as inhibitors; actives 5% (n = 410)
nsP2pro confirm: confirmation of CHIKV nsP2 protease inhibitors. AID 1964105. Potency, µM (titrated, usually from 25.5 µM), without a hit: at the top dose activity change, negative = inhibition, hits mostly inhibitors. actives 43% (n = 410). shares compounds with nsP2pro inh. CHIKV nsP2 protease enzymatic activity, qHTS; also: nearly all actives have a fitted effect of over 75% in size
HCV NS3 counter: inhibits HCV NS3/4A protease in an nsP2pro selectivity counterscreen | shares compounds with nsP2pro inh | HCV NS3/4A protease biochemical counterscreen | Potency, µM (series often up to 50.9 µM), actives largely listed as inhibitors | actives 20% (n = 410); also: nearly all actives have a fitted effect of over 55% in size
* hit, by the source's call; i = inactive; ? = inconclusive; ! = not confirmed by another sample; [ ] = dose if it differs, or a comment. The sample as a whole holds a higher share of hits than the screen did. Calls follow the shape of the full dose curve. % is scaled to controls: 0 for no effect and ±100 for the full control effect; potency is read from the fitted curve at half-maximal effect.

SMILES | nsP2pro inh | others
Fc1ccc(Nc2cc(-c3ccccc3)nc(-c3ccncc3)n2)cc1F | -12%
N[C@H]1Cc2ccccc2N(O)C1=O | 50%
COc1ccc(C(=O)N2CC(CO)C3(CCNCC3)C2)cc1 (stereo unspecified) | -4%
CC(C)C(=O)NCC1(N(C)C)CCCCC1 | 13%
O=C(C1CCC1)N1CCC[C@H]1c1nc(-c2ccc(F)cc2)n[nH]1 | i
Cc1[nH]c2ccccc2c1CC(=O)NCc1ccccc1-n1cncn1 | -25%
O=C(NCc1ccc(F)c(F)c1)C1CN(C2CCCC2)C(=O)N1 (stereo unspecified) | i
O=S(=O)(Nc1ccc(-c2ccccc2)cc1)c1ccc(NCc2cccc(Cl)c2O)cc1 | -3%
COc1cccc(CNc2ccc(S(=O)(=O)Nc3ccccn3)cc2)c1O | i
c1cncc(-c2ccc3ncnc(NCc4cccs4)c3c2)c1 | i
Nc1c(Br)cc(Br)cc1CNC1CCC(O)CC1 (stereo unspecified) | 7%
CCN1CCC2(CCC1=O)CN(Cc1ccc(C)c3ccccc13)CCN2C (stereo unspecified) | i
COCCOc1cnc2ccn([C@H](C)c3nnc4c(F)cc(-c5cnn(C)c5)cn34)c(=O)c2c1 | ? | nsP2 cell sec=3%;NSP2 full ctr=-26%;Furin counter=-17%;nsP2 NS23 pep=-13%;Papain cs=3%;nsP2pro confirm=?;HCV NS3 counter=i
O=C(NCc1cccs1)c1ccc(Cn2c(SCc3ccc(F)cc3)nc3cccnc32)cc1 | 23%
Cc1nn(-c2ccc(C(F)(F)F)cc2)c(C)c1[C@@H]1C=C[C@@H](NC(=O)NC(C)C)C1 | 1.4µM* | nsP2 cell sec=2.1µM*;NSP2 full ctr=-4%;Furin counter=15µM*;nsP2 NS23 pep=19µM*;Papain cs=-1%;nsP2pro confirm=2.6µM*;HCV NS3 counter=12µM*
COc1ccccc1C(=O)NC1CCN(c2ccnc3ccnn23)C1 (stereo unspecified) | -5%[39.2 µM]
O=C(c1ccc2c(c1)ncn2-c1cccc(Cl)c1)N1CCCCC1 | -14%
O=C(c1ccccc1)N(Cc1ccco1)Cc1cccs1 | -22%
Cc1nc(-c2ccco2)cc([C@H]2CN3CC[C@H]2C[C@@H]3CNC(=O)NC2CCCCC2)n1 | 8.9µM* | nsP2 cell sec=31%;NSP2 full ctr=13µM*;Furin counter=?;nsP2 NS23 pep=17µM*;Papain cs=-8%;nsP2pro confirm=13µM*;HCV NS3 counter=8.4µM*
CCC(C)/C=C(C)/C=C/C1=CC2=CC(=O)C(C)(O)C(OC(C)=O)C2CO1 (stereo unspecified) | -2%
CCOC(=O)c1ccc2c(c1)c(C(C)=O)c(C)n2-c1ccc(OC)cc1 | -2%
CCC(C)/C=C(C)/C=C/C1=CC2=CC(=O)C3(C)OC(C)(O)C(C(=O)OC)C3C2=CO1 (stereo unspecified) | ? | nsP2 cell sec=-4%[17.6 µM];NSP2 full ctr=-15%[17.3 µM];Furin counter=-9%[17.3 µM];nsP2 NS23 pep=-11%[17.2 µM];Papain cs=4%[17.2 µM];nsP2pro confirm=?;HCV NS3 counter=i
COC(=O)c1c(NC(=O)CCCOc2cccc(C)c2)sc2c1CCC(C)C2 (stereo unspecified) | -20%
CC1CCC2(C(=O)O)CCC3(C)C(=CCC4C5(C)CCC(O)C(C)(C)C5CCC43C)C2C1C (stereo unspecified) | 2%
CC1=C(O)C(=O)C=C2C1=CC=C1[C@@]2(C)CC[C@@]2(C)[C@@H]3C[C@](C)(C(=O)O)CC[C@]3(C)CC[C@]12C | 4.4µM*! | nsP2 cell sec=?;NSP2 full ctr=16µM*;Furin counter=?;nsP2 NS23 pep=4.6µM*;Papain cs=?;nsP2pro confirm=1.8µM*;HCV NS3 counter=21µM*
SMILES | nsP2pro inh | others
O=C([C@@H](Cc1ccc(O[S+](=O)([O-])c2ccccn2)cc1)N[S+](=O)([O-])c1cccc2cccnc12)N1CCN(c2ccccc2)CC1 | -4%
O=S(=O)(Nc1nccs1)c1ccc(NCc2cccc(F)c2O)cc1 | i
CC(=O)OC1CC(OC2C(O)CC(OC3C(O)CC(OC4CCC5(C)C(CCC6C5CCC5(C)C(C7=CC(=O)OC7)CCC65O)C4)OC3C)OC2C)OC(C)C1O (stereo unspecified) | -7%
O=S(=O)(c1ccccc1)N1CCC(F)(c2nc(-c3ccncc3)no2)CC1 | i
COc1ccccc1CNc1nc(-c2ccco2)nn1S(=O)(=O)c1ccc(Cl)cc1 | 8.9µM* | nsP2 cell sec=17%
CN(Cc1cccs1)c1nc(-c2ccccc2C(F)(F)F)nc2ccccc12 | 4%
CCCCOc1ccc(C(=O)Nc2ccc3c(c2)CCCN3C(=O)c2cccs2)cc1 | -17%
O=C(Nc1cccc(C(F)(F)F)c1)Nc1nnc(-c2ccncc2)s1 | i
COc1cccc(-c2nc(-c3ccc(C(=O)O)cc3)no2)c1 | i
Cc1cc(N[S+](=O)([O-])c2ccc(NC(=O)Cc3ccccc3Cl)cc2)no1 | 1%
O=C(/C=C/c1ccc(O)c(O)c1)O[C@@H](C(=O)O)[C@@H](OC(=O)/C=C/c1ccc(O)c(O)c1)C(=O)O | 40%
O=C(Nc1cccc(C(F)(F)F)c1)c1cnn(-c2cccc(F)c2)c1C1CCNCC1 | 8.9µM* | nsP2 cell sec=114%;NSP2 full ctr=12µM*;Furin counter=-7%;nsP2 NS23 pep=?;Papain cs=3%;nsP2pro confirm=?;HCV NS3 counter=7.3µM*
COc1ccc(-c2oc3cc(O)cc(O)c3c(=O)c2O)cc1 | 8%
Cc1ccc(CNC(=O)c2cc3sccc3n2Cc2ccc(F)cc2)cc1 | 14%
Cc1ccc(C)c(N2CCN(C(c3ccc(F)cc3)c3nnc(-c4ccccc4)o3)CC2)c1 (stereo unspecified) | ? | nsP2 cell sec=-3%;NSP2 full ctr=21µM*;Furin counter=-6%;nsP2 NS23 pep=?;Papain cs=-10%;nsP2pro confirm=?;HCV NS3 counter=12µM*
O=C(c1ccc(C(F)(F)F)cc1)N1CCC2(CC1)COc1ccccc1NC2=O | 1%
O=C(O[C@H]1C[N+]2(CCCOc3ccccc3)CCC1CC2)C(O)(c1cccs1)c1cccs1 | 2%
CN(Cc1cccc(N2CCN(Cc3c(Cl)ccc(Cl)c3Cl)CC2)c1)[S+](C)(=O)[O-] | -1%
Cc1cc(C)nc(NC(=S)N2CCN(c3nccc4occc34)CC2)c1 | -3%
